Data from PubChem BioAssay.

Assay: reducers of endogenous Her2 protein level, primary screen, SKBR3 breast tumor cells, AlphaScreen, ATP viability (AID 461);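 also: percent of carrier control wells set as 100% viability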
Conditions: 18-24 h, measured here: SKBR3 viability, ATP luminescence, at 10 µM

SMILES	viability [%]
Cc1nc(CNS(=O)(=O)c2ccc3c(c2)OCCO3)cs1	96
CCN(CCNC(=O)C1CCN(S(C)(=O)=O)CC1)c1ccccc1	91
CC(C)Cn1c(CN(Cc2ccccc2)Cc2ccccc2)nc2c1c(=O)n(C)c(=O)n2C	85.5
CCc1ccc2c(CN(CC)Cc3nc4ccccc4c(=O)[nH]3)cc(=O)oc2c1	86
Cc1cc2oc(=O)cc(C)c2c(=O)o1	101
Cc1ccccc1NC(=O)NCCCN1CCN(C2CCCCC2)CC1	102
COc1ccc(S(=O)(=O)NCCC(=O)NC2CCCCCCC2)cc1	108
CCC(Oc1ccc2ccccc2c1)C(=O)O (stereo not given)	89.5
COc1ccc(Br)cc1CNC(=O)CCc1nc(-c2ccc(C)cc2)no1	101
COc1ccc(S(=O)(=O)N2CCCC(C(=O)N3CCCCCC3)C2)cc1 (stereo not given)	102
COc1ccccc1N1CC(O)=C(c2nc3ccccc3c(=O)[nH]2)C1=N	116
COc1ccccc1NC(=O)C(O)C(O)C(=O)Nc1ccccc1OC (stereo not given)	111
COc1cc(CC(=O)NCc2ccc3c(c2)OCO3)cc(OC)c1OC	99
Cc1cc(OCC(=O)N2CCOCC2)cc2oc(=O)c3ccccc3c12	108
COc1cccc(NC(=O)COC(=O)c2ccco2)c1	112
CN(Cc1ccccc1)Cc1nc2c(c(=O)n(C)c(=O)n2C)n1Cc1ccc(Cl)cc1	67.5
CCc1ccc(NC(=O)C2CC(=O)N(C(C)C)C2)cc1 (stereo not given)	111
CCOC(=O)N1CCN(c2c(N3CCN(c4ccccn4)CC3)c(=O)c2=O)CC1	104
COc1cccc(Oc2cnc(N)nc2-c2ccc(OC)cc2O)c1	91.5
O=C(CSc1ncnc2c1oc1ccccc12)Nc1ccccc1F	96.5

SMILES	viability [%]
Cn1c(=O)c2c(nc(SCCCC#N)n2Cc2ccccc2F)n(C)c1=O	79.5
Cn1c(=O)c2c([nH]c(=O)n2C)n(C)c1=O	104
COc1ccc(-c2cc(C(=O)NCCc3ccccc3)no2)cc1OC	102
CCCN1CCC(NC(=O)Nc2ccc(OC)c(OC)c2)CC1	124
c1nnc(NC2=NCCCCC2)s1	91.5
CCOC(=O)CSc1cn2c(n1)CCC2	99.5
COC(=O)c1sc(N2C(=O)C(O)=C(C(=O)c3ccc(C)o3)C2c2ccc(F)cc2)nc1C (stereo not given)	95
CCOCCc1nnc(NC(=O)c2ccc(OC)c(OC)c2)s1	107
CN(C1CCCCC1)S(=O)(=O)c1ccc(NC(=O)c2ccco2)cc1	91.5
CCCOc1ccccc1NC(=O)c1c(-c2ccccc2)noc1C	84.5
CCNC(=O)N(C(=O)NCC)n1c(C)nnc1C	100
O=C(OCC#CCSc1nnc(-c2ccccc2)o1)c1cccs1	130
CC1(c2ccc(Cl)cc2)NC(=O)N(CC(=O)NC(=O)NCc2ccco2)C1=O (stereo not given)	96
CCCN1C2=C(C(=O)CCC2)C(c2ccc(O)c(Br)c2)C2=C1CCCC2=O	96
CCOC(=O)C1=C(CN2CCOCC2)NC(=O)NC1c1cc(C)ccc1C (stereo not given)	92
Cc1ccc(C(C)C)c(OCCn2c(=O)oc3ccccc32)c1	89
Cc1ccc(-c2csc3nnc(SCC(=O)NCc4ccco4)n23)cc1	88.5
CC1CCN(C(=O)CCNS(=O)(=O)c2ccccc2)CC1	110
Cc1ccc(C)c(-n2c(CNC(=O)c3ccco3)nnc2SCC(=O)Nc2nnc(C)s2)c1	100
CSc1nc(=NC(C)=O)ss1	122
